# Assay results as given in PubChem BioAssay (NCI).
# Several values for one entry are separate records, joined by “and”; a condition that tells them apart may be missing. Identical values can stand only once. Compounds without any hit were thinned out: in the full panel of roughly 83,000, 20% have a hit.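 48-hour exposure, single concentration, 96-well plates; percent growth endpoint where 0 means no net growth. Active: below 10.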 A number with no mark means an inactive call. Activity calls are given as the source filed them.
# System: RPMI-8226 leukemia
# Test: NCI-60 one-dose screen, 48 h (100 = growth as untreated, 0 = no growth, -100 = all killed)
# Conditions: 10 µM
# Protocol: Growth inhibition of the RPMI-8226 human tumor cell line is measured as a screen for anti-cancer activity. Cells are grown in 96 well plates and exposed to the test compound for 48 hours. Compounds are tested at a single concentration, which is 10^-5 M for most compounds. The reported endpoint is percent growth (GI% or GIPRCNT), where numbers from 0 - 100% represent growth inhibition, and numbers from -100% - 0 represent cell death. For example, a value of 40 represents 60% growth inhibition. A value of 0 means no net growth occurred over the course of the experiment. A value of -40 indicates 40% of cells at the beginning of the experiment died by the end of the experiment. A value of -100 means all cells are dead at the end of the experiment.
# NCI-60 Human Tumor Cell Lines Screen was performed using the standard one-dose NCI protocol, which is described in more detail at https://dtp.cancer.gov/discovery_development/nci-60/default.htm.
# Compounds with GIPRCNT values below 10 were considered active. Activity score was based on GIPRCNT using the following formula: […]
# Score is 0 for GIPRCNT values of 100 or above, 50 for GIPRCNT values of 0, and 100 for GIPRCNT values of -100.
row,SMILES,growth
1,CC(=O)/C=C/c1ccc(OCc2ccc(C(C)(C)C)cc2)cc1,67.6%

# Same assay, conditions: 10 µM unless noted
row,SMILES,growth
1,Cc1ccc(-c2nc3nc(-c4ccc(Cl)cc4)nc(N4CCCNCC4)c3o2)cc1,-48.7% (active)
2,N#Cc1cc(-c2ccnc(Nc3ccc(NC(=O)CCl)cc3)n2)ccc1N1CCCC1,-24.3% (active)
3,O=C1C=C(Nc2ccccc2)c2ncccc2C1=O,-40.7% (active)
4,COC(=O)c1nc(-c2ccc(C)cc2)oc1S(=O)(=O)c1ccc(Cl)cc1,81.2%
5,CC[C@H](C)[C@H](NC(=O)[C@H](CCCCN)NC(=O)[C@H](CCCCN)NC(=O)[C@@H](NC(=O)[C@@H](NC(=O)[C@@H](N)Cc1cnc[nH]1)[C@@H](C)CC)[C@@H](C)CC)C(=O)N[C@@H](CCCNC(=N)N)C(=O)N[C@H](C(=O)N[C@@H](Cc1c[nH]c2ccccc12)C(=O)N[C@@H](Cc1ccc(O)cc1)C(=O)N[C@@H](CCCNC(=N)N)C(=O)N[C@@H](CCCCN)C(=O)N[C@@H](C)C(=O)N[C@@H](Cc1c[nH]c2ccccc12)C(=O)N[C@@H](Cc1cnc[nH]1)C(=O)N[C@H](C(=O)N[C@@H](CC(C)C)C(=O)NCC(=O)N[C@@H](CCCCN)C(=O)N[C@H](C(N)=O)C(C)C)C(C)C)[C@@H](C)O,56.1%
6,COc1ccc(Nc2nn3c(SCC(=O)c4ccc(C)cc4)nnc3s2)cc1,98%
7,Cc1ccc(NC(=O)N/C(N)=N/c2nc(=O)c3ccccc3s2)cc1,101%
8,O=C1/C(=C/c2ccccc2[N+](=O)[O-])Cc2ccccc21,-5.97% (active) and 3.37% (active)
9,O=Nc1ccc(NO)c2ccccc12,92.2% and 54.7%
10,CN(C)CCCn1c2nc(=O)[nH]c(=O)c-2nc2cc(Cl)c(Cl)cc21,73.6%
11,CS(=O)(=O)Nc1cc(-c2ccc3ncnc(Nc4ccc(F)c(Cl)c4)c3c2)cnc1Cl,-24% (active)
12,N=C(N)SCc1c2ccccc2c(CSC(=N)N)c2ccccc12,46%
13,c1ccc(Cc2cccc[n+]2C(c2ccccc2)c2ccccc2)cc1,12.3%
14,N#Cc1c(N)nnn1Cc1cc(=O)oc2ccc(O)cc12,94.1%
15,O=C(NCCCN1CCCCC1)c1ccc(-c2nc3ccc4[nH]ncc4c3c3c2CCCC3)cc1,29.9%
16,COc1cc2c(cc1OCCCOC1=C=C=C(c3ccc4c(c3)c3cc(-c5ccc(OCCCOc6cc7c(cc6OC)C(=O)N6CCC[C@H]6C=N7)cc5)ccc3n4S(=O)(=O)c3ccc(C)cc3)C=C1)N=C[C@@H]1CCCN1C2=O,17.9%
17,CCNC(=S)n1nc(SC)c(C(=O)OCC)c1N,110%
18,Nc1nc(Nc2cccnc2)sc1C(=O)c1ccccc1F,17.7%
19,COc1cc(CO)cc2cc3ccccc3nc12,101%

row,SMILES,growth
1,O=c1oc2c(Br)cc(Br)cc2cc1-c1cc(-c2ccc(-c3cc(-c4cc5cc(Br)cc(Br)c5oc4=O)nc(-c4cc5cc(Br)cc(Br)c5oc4=O)c3)cc2)cc(-c2cc3cc(Br)cc(Br)c3oc2=O)n1,102%
2,Cc1c(O)c(O)cc2c3c(oc12)CC(c1ccc2c(c1)OCO2)CC3=O (stereo not given),87.5%
3,Nc1nc(N)c2c(n1)NC(c1cccc(Nc3ccnc4cc(C(F)(F)F)ccc34)c1)CC(c1ccc(F)cc1)=N2 (stereo not given),3.03% (active)
4,Cc1cc(N2CCN(CC(=O)Nc3ccc4c(ccn4Cc4ccccc4)c3)CC2)nc(N2CCCCCC2)n1,41.5%
5,CCN(C(=O)N1CCN(c2cc3c(cc2F)c(=O)c(C(=O)O)cn3C2CC2)CC1)c1nc(-c2ccccc2)cs1,12.5%
6,O=c1c(/C=C/c2ccco2)nnc2sc(Nc3ccc(Cl)cc3)nn12,101%
7,CCOC(=O)c1c(-c2ccc(OC)cc2)c(C#N)c2c(C#N)c(N)nn2c1N,13.8%
8,COCCn1cc(-c2nc(-c3cn(CCOC)c4ncccc34)cs2)c2ccccc21,45.2%
9,COc1cc(C=O)ccc1Oc1ccc([N+](=O)[O-])cc1[N+](=O)[O-],89.5%
10,CN(C)CCCn1c2c(c3ccc(N4CCNCC4)cc3c1=O)C(=O)c1ccccc1-2,-32.4% (active)
11,CCCc1cc(C(N)=S)ccn1,120%
12,C#CCOCC1CN(C)C(=O)O1 (stereo not given),110%
13,Nc1ccc(S(=O)(=O)c2ccc(N)cc2)cc1,96.7% and 85.4%
14,CCN(CC)CCOc1ccccc1C,103%
15,Cc1ccc(C(=O)N(CCCN)[C@@H](c2nc3cc(Cl)ccc3c(=O)n2Cc2ccccc2)C(C)C)cc1,-36.6% (active)
16,O=C(Nc1ccccc1C(=O)N/N=C(\c1ccccc1)c1ccccn1)c1ccccc1,20.8%
17,O=C(Nc1ccc(F)cc1)c1cc2cc(Nc3nc(-c4ccccc4)nc4ccccc34)ccc2oc1=O,97.9%
18,Nc1ccc(/C=N/Nc2ccnc3c(N)cccc23)c2cccnc12,-30.3% (active)
19,COc1ccc2c(c1)oc1c(C)c3c(c(C)c12)C(=O)N(Nc1ccccc1)C3=O,112%

# Same assay, conditions: 100 µM
row,SMILES,growth
1,CC(=O)/C=C/c1ccc(OCc2ccc(C(C)(C)C)cc2)cc1,0.803% (active)
